Where “and” joins values, the source holds several entries; their conditions need not be identical. Equal entries are not always repeated. Inconclusive results are not listed. Calls of active or inactive are those of the source. Unless noted, calls follow the shape of the dose curve; as a rule, active = well fitted curve in the direction sought with a large enough effect in the repeat runs; inconclusive = weak or mixed curves; inactive = no such curve, though single readings can be large; an effect the other way counts as inactive or inconclusive.
Tests used:
[1] = qHTS assay to identify small molecule antagonists of the androgen receptor (AR) signaling pathway using the MDA cell line in the presence of 0.5 nM R1881 - cell viability counter screen (AID 1259242); also: nearly all actives have a fitted effect of over 45% in size; also: potency is read from the fitted curve at half-maximal effect
Outline: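 Cells seeded at 3,000/well and allowed 5 hr at 37C, 0% CO2 before compound transfer and R1881 (0.5 nM final) addition; 16 hr later, live-cell protease fluorescence indicated cytotoxicity.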

[2] = molecular target: Androgen receptor (Homo sapiens) (UniProt P10275); experiment: qHTS assay to identify small molecule antagonists of the androgen receptor (AR) signaling pathway using the MDA cell line in the presence of 0.5 nM R1881 (AID 1259243); also: nearly all actives have a fitted effect of over 50% in size; also: potency is read from the fitted curve at half-maximal effect
Chain of Androgen receptor (Homo sapiens) (P10275 whole entry, looked up): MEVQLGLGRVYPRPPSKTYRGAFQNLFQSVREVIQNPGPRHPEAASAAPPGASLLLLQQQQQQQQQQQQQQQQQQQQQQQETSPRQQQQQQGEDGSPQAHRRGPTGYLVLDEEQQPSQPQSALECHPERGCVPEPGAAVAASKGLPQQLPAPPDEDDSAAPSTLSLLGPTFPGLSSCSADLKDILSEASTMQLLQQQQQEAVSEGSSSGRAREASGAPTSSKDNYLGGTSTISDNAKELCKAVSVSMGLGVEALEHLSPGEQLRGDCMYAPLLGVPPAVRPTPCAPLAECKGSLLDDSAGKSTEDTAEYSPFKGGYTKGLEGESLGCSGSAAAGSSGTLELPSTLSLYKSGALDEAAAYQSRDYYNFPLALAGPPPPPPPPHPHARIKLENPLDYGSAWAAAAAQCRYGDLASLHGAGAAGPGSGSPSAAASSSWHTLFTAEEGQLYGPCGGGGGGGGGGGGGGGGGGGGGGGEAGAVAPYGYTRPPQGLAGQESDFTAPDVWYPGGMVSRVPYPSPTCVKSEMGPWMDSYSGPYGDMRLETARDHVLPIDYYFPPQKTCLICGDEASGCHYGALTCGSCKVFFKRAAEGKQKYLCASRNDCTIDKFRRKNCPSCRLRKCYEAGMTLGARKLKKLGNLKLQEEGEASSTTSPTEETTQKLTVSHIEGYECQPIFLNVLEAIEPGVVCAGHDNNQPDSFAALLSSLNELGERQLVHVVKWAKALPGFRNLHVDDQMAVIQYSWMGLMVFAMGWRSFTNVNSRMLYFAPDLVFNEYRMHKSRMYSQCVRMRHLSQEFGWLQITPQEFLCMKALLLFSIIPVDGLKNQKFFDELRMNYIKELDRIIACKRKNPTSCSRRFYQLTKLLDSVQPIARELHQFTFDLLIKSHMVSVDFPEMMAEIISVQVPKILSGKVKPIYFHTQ
Outline: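 Luminescence from an AR/GR-responsive MMTV-luciferase construct in MDA-kb2 breast carcinoma cells, read 30 min after ONE-Glo, following 16 hr co-treatment with compounds and 0.5 nM R1881.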

[3] = qHTS assay to identify small molecule HDAC inhibitors - cell viability counter screen (AID 1259365); also: series mostly up to about 92 µM; nearly all actives have a fitted effect of over 50% in size
Outline: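 Wild-type HCT-116 cells were seeded at 1,500 per well, incubated overnight at 37 C, then exposed to compounds in DMSO for 2hr. Viability was read by CellTiter-Glo luminescence after 30min at room temperature.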

[4] = qHTS assay to identify small molecule agonists of the sonic hedgehog signaling (Shh) pathway - cell viability counter screen (AID 1259366); also: nearly all actives have a fitted effect of over 50% in size; also: potency is read from the fitted curve at half-maximal effect
Outline: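 NIH/3T3-derived 3T3 Gli1-Luc cells (stable Gli1-responsive firefly luciferase reporter) were seeded, rested 4 hr at 37 C/5% CO2, then exposed to compounds in DMSO for 24 hr; viability was read by CellTiter-Fluor fluorescence in the same wells.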

[5] = qHTS assay to identify small molecule antagonists of the sonic hedgehog signaling (Shh) pathway - cell viability counter screen (AID 1259367); also: nearly all actives have a fitted effect of over 55% in size
Outline: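 Conditioned medium drove Shh signaling in 3T3 Gli1-Luc cells exposed to compounds at 37C and 5% CO2. Viability was determined from CellTiter-Fluor fluorescence, with reagent incubated 1 hr after 23 hr of treatment.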

[6] = qHTS assay to identify small molecule agonists of the sonic hedgehog signaling (Shh) pathway (AID 1259368; calls by dose curve; also: series mostly up to about 92 µM; nearly all actives have a fitted effect of over 15% in size)
Outline: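 Following a 24 hr incubation with DMSO-dissolved compounds at 37 C, 5% CO2, Gli1-Luc NIH/3T3-derived cells received luciferase reagent for 30 min at room temperature prior to luminescence measurement.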

[7] = molecular target: Estrogen receptor beta (Homo sapiens) (UniProt Q92731); experiment: qHTS assay to identify small molecule agonists of the estrogen receptor beta (ER-beta) signaling pathway (AID 1259377; active = well fitted activation curve with a large enough effect in the signal ratio in the repeat runs, not every such curve was filed as active; the % refers to the signal ratio)
Chain of Estrogen receptor beta (Homo sapiens) (Q92731 whole entry, looked up): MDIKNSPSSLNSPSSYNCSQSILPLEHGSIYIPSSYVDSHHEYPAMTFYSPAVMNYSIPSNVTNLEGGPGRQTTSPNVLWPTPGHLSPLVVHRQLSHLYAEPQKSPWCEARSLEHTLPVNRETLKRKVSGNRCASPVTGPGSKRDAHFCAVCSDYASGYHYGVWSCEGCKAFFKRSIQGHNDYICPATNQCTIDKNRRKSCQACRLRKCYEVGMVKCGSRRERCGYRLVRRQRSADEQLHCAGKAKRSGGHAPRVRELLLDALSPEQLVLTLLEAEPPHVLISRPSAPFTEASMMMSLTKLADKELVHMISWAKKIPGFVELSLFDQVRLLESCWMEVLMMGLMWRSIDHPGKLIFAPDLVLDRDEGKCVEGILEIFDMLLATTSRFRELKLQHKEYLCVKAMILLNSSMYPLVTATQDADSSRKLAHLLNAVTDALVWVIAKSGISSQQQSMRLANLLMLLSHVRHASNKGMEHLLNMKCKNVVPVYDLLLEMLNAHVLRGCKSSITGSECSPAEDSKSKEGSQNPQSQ
Outline: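 ER-beta-UAS-bla HEK293T (GripTite) cells carrying a UAS-driven beta-lactamase reporter, in medium with 2% charcoal-stripped FBS, were exposed to compounds for 16 hr at 37C; LiveBLAzer B/G FRET substrate was then added and fluorescence read after 2 hours at room temperature.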

[8] = qHTS assay to identify small molecule agonists of the androgen receptor (AR) signaling pathway in the presence of an antagonist - cell viability counter screen (AID 1259379); also: nearly all actives have a fitted effect of over 25% in size; also: potency is read from the fitted curve at half-maximal effect;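 as to activity change, negative = cytotoxicity: MDA-kb2 human breast cancer cells carrying an MMTV luciferase reporter; series mostly up to about 92 µM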
Outline: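 Each compound was tested at 15 concentrations on MDA-kb2 cells in the presence of 3.0uM nilutamide. Viability was measured by CellTiter-Fluor fluorescence after a 16 hr incubation at 37C in a CO2-free atmosphere.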

[9] = qHTS assay to identify small molecule agonists of the estrogen receptor beta (ER-beta) signaling pathway - cell viability counter screen (AID 1259380); also: nearly all actives have a fitted effect of over 30% in size; also: potency is read from the fitted curve at half-maximal effect
Outline: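 Compounds dissolved in DMSO were pin-transferred onto ER-beta-UAS-bla HEK293T cells that had settled 6 hr, and exposure ran 16 hr at 37C. Following the reporter read, CellTiter-Glo luminescence after 30 min at room temperature indicated cytotoxicity.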

[10] = molecular target: Androgen receptor (Homo sapiens) (UniProt P10275); experiment: qHTS assay to identify small molecule agonists of the androgen receptor (AR) signaling pathway in the presence of an antagonist (AID 1259381; calls by dose curve; also: nearly all actives have a fitted effect of over 15% in size; also: potency is read from the fitted curve at half-maximal effect)
Outline: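 Plated MDA-kb2 cells (3,000/well) were pre-incubated 5hr, given nilutamide (3.0uM final) or buffer, then dosed with compounds in DMSO at 15 concentrations. Luciferase activity was quantified by luminescence after 16hr at 37C.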

[11] = qHTS assay to identify small molecule antagonists of the estrogen receptor beta (ER-beta) signaling pathway - cell viability counter screen (AID 1259382); also: nearly all actives have a fitted effect of over 55% in size; also: potency is read from the fitted curve at half-maximal effect; as to activity change, negative = cytotoxicity: series mostly up to about 92 µM
Outline: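 CellTiter-Glo ATP luminescence measured after the LiveBLAzer read in the same wells; ER-beta-UAS-bla HEK293T cells, 16 hr compound treatment with 1nM 17-beta-estradiol agonist at 37C, 5% CO2.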

[12] = qHTS assay to identify small molecule agonists or antagonists of the thyroid stimulating hormone receptor (TSHR) signaling pathway - wild type cell line counter screen (AID 1259384; calls by dose curve)
Outline: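 Wild-type HEK293 cells were plated 18 h at 37 C/5% CO2, pin-dosed with compound plus Ro20-1724 medium, held 30 min at room temperature, then given cAMP-d2 and anti-cAMP-cryptate; fluorescence was read after 1 h. Fifteen concentrations, triplicate.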

[13] = molecular target: Thyrotropin receptor (Homo sapiens) (UniProt P16473); experiment: qHTS assay to identify small molecule antagonists of the thyroid stimulating hormone receptor (TSHR) signaling pathway (AID 1259385; calls by dose curve; also: nearly all actives have a fitted effect of over 20% in size; also: potency is read from the fitted curve at half-maximal effect)
Chain of Thyrotropin receptor (Homo sapiens) (P16473 whole entry, looked up): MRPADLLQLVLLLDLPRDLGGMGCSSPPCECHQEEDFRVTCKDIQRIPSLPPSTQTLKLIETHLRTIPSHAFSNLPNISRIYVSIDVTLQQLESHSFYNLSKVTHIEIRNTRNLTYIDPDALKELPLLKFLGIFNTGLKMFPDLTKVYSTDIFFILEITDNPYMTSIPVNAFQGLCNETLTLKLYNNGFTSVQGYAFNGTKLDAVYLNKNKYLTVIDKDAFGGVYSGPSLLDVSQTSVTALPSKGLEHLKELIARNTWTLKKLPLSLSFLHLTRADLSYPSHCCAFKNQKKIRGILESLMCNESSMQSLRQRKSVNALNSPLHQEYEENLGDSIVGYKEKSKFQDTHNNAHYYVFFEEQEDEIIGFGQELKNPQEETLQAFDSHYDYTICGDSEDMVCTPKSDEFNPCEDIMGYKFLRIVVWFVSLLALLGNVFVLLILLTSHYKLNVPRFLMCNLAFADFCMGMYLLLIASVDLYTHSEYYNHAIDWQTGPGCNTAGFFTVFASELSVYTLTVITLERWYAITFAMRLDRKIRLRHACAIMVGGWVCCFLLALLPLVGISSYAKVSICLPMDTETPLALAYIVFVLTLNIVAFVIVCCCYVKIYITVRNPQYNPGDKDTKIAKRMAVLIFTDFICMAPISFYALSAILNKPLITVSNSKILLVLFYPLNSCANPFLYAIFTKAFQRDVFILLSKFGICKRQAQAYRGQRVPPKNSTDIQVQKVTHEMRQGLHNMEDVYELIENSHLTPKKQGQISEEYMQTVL
Outline: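 TSHR-HEK293 cells were plated and held 18 h at 37C/5% CO2, then given compound plus Ro20-1724 and stimulated with TSH at 1.5 ng/mL final. After 30 min at room temperature, cAMP was detected with cAMP-d2/anti-cAMP-cryptate (1 h) by fluorescence.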

[14] = qHTS assay to identify small molecule agonists of the estrogen receptor alpha (ER-alpha) signaling pathway in the presence of an antagonist - cell viability counter screen (AID 1259386);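 also: series mostly up to about 92 µM; cells exposed to compounds for 22 h at 37 °C before the viability read; nearly all actives have a fitted effect of over 30% in size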
Outline: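 Using estrogen-depleted VM7Luc4E2 cells, the 15-concentration compound series was applied together with 10.0nM ICI-182,780 and incubated 22hr at 37C/5% CO2. Cell viability was then scored by CellTiter-Fluor.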

[15] = qHTS assay to identify small molecule HDAC inhibitors (AID 1259364);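 also: wild-type HCT-116 cells with endogenous class I/II HDAC activity; top concentration of the series differs between compounds; nearly all actives have a fitted effect of over 45% in size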
Outline: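 HCT-116 wt cells, 1,500/well, overnight attach. Compounds (DMSO) 2 h, 37 °C. HDAC-Glo I/II, 30 min RT. Luminescence.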

[16] = qHTS assay to identify small molecule antagonists of the sonic hedgehog signaling (Shh) pathway (AID 1259369; calls by dose curve; also: nearly all actives have a fitted effect of over 45% in size; also: potency is read from the fitted curve at half-maximal effect)
Outline: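 Read-out is luminescence from a firefly luciferase gene controlled by the Gli1 response element, in 3T3Gli1-Luc cells pre-incubated 4hr then exposed to compounds and conditioned medium for 24hr.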

[17] = molecular target: Estrogen receptor beta (Homo sapiens) (UniProt Q92731); experiment: qHTS assay to identify small molecule antagonists of the estrogen receptor beta (ER-beta) signaling pathway (AID 1259378; active = well fitted inhibition curve with a large enough effect in the signal ratio in the repeat runs, not every such curve was filed as active; the % refers to the signal ratio)
Outline: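 ER-beta-UAS-bla HEK293T (GripTite) cells in 2% charcoal-stripped FBS medium were preincubated 6 hr at 37C, dosed with compound, then stimulated with 1 nM E2 (final) for 16 hr; beta-lactamase reporter read by B/G FRET fluorescence after 2 hr substrate loading.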

[18] = molecular target: Estrogen receptor (Homo sapiens) (UniProt P03372); experiment: qHTS assay to identify small molecule antagonists of the estrogen receptor alpha (ER-alpha) signaling pathway using the BG1 cell line in the presence of 0.1 nM 17-beta-estradiol (AID 1259244); also: nearly all actives have a fitted effect of over 50% in size
Chain of Estrogen receptor (Homo sapiens) (P03372 whole entry, looked up): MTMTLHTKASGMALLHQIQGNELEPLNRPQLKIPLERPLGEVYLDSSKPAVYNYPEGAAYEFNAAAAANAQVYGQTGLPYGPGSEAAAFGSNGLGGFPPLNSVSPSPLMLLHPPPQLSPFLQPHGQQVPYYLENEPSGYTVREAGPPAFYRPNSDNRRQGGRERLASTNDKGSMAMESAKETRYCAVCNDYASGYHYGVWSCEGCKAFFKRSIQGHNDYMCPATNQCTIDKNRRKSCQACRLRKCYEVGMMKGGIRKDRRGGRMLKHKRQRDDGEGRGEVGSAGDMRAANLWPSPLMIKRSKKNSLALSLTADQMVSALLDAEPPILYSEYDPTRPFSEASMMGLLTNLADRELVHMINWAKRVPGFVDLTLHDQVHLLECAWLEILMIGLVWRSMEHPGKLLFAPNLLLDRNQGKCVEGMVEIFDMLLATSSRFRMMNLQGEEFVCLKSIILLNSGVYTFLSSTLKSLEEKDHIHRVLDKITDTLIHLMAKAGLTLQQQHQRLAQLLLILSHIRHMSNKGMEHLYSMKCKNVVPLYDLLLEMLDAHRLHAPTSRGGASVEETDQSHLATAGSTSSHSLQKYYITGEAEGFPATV
Outline: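 Luciferase signal from VM7Luc4E2 ERE-reporter cells, co-dosed with test compound and 0.1 nM final 17beta-estradiol for 22 h, read with ONE-Glo.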

[19] = qHTS assay to identify small molecule phospholipidosis (PLD) inducers (AID 1259344; active = well fitted curve in the direction sought with a large enough effect; an effect the other way counts as inactive or inconclusive)
Outline: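 After 4 h attachment on collagen I, HepG2 cells were dosed with compound alongside LipidTOX Red, kept 24 h at 37 C, fixed, and imaged for lamellar phospholipid pits.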

[20] = molecular target: Estrogen receptor (Homo sapiens) (UniProt P03372); experiment: qHTS assay to identify small molecule agonists of the estrogen receptor alpha (ER-alpha) signaling pathway in the presence of an antagonist (AID 1259383; calls by dose curve; also: top concentration of the series differs between compounds; nearly all actives have a fitted effect of over 15% in size)
Outline: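 Luminescent ERE-luciferase reporter, VM7Luc4E2 cells (endogenous ER-alpha); 10.0nM ICI-182,780 final; 15-point compound titration; 22hr at 37C; ONE-Glo, 30min RT.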
% is scaled to controls: 0 for no effect and ±100 for the full control effect.

CC1(C)COCN1
inactive: Potency [1] | Potency [2] | Potency [3] | Potency [4] | Potency [5] | Potency [6] | Potency [7] | Potency [8] | Potency [9] | Potency [10] | Potency [11] | outcome [12] | Potency [13] | Potency [14]

CC1(C)C(=O)N(Br)C(=O)N1Br
inactive: Potency [1] | Potency [2] | Potency [15] | Potency [3] | Potency [4] | Potency [5] | Potency [16] | Potency [17] | Potency [8] | Potency [9] | Potency [10] | Potency [11] | outcome [12] | Potency [13] | Potency [14]

NC1(c2ccc(-c3nc4ccn5c(=O)[nH]nc5c4cc3-c3ccccc3)cc2)CCC1
inactive: Potency [18] | Potency [19] | Potency [15] | Potency [3] | Potency [6] | Potency [7] | Potency [20] | outcome [12]
active: Potency [1] 33.5 µM | Potency [4] 13.3 µM | Potency [8] 16.8 µM | Potency [9] 1.19 µM | Potency [11] 2.11 µM | Potency [13] 29.8 µM

CCC1CCCCC1
inactive: Potency [1] | Potency [2] | Potency [15] | Potency [3] | Potency [4] | Potency [5] | Potency [6] | Potency [8] | Potency [9] | Potency [10] | Potency [11] | outcome [12] | Potency [13] | Potency [14]

C[C@H]1O[C@@H](O[C@H]2[C@@H](O)C[C@H](O[C@H]3[C@@H](O)C[C@H](O[C@H]4CC[C@@]5(C)[C@H](CC[C@@H]6[C@@H]5C[C@@H](O)[C@]5(C)[C@@H](C7=CC(=O)OC7)CC[C@]65O)C4)O[C@@H]3C)O[C@@H]2C)C[C@H](O)[C@@H]1O
active: Potency [9] 86.4 nM and 95.8 nM | Potency [10] 0.172 µM | Potency [11] 61.2 nM and 76.1 nM
inactive: Potency [1] | Potency [2] | Potency [3] | Potency [4] | Potency [5] | Potency [6] | Potency [8] | Potency [14]

CCN1CCN(c2cc(-c3ccc(F)cc3)c3c(n2)CCCCCC3)CC1
inactive: viability change, negative = cytotoxic [1] 1.73% [at 19 µM] | activity, negative = inhibition [2] -22% [at 19 µM] | activity change, negative = inhibition [15] 1.74% [at 19 µM] | activity change, negative = cytotoxicity [3] -2.01% [at 19 µM] | viability change, negative = cytotoxic [4] -8.82% [at 19 µM] | viability change, negative = cytotoxic [5] -5.57% [at 19 µM] | activity change [6] -0.431% [at 18.9 µM, active compounds read high] | activity change, negative = cytotoxicity [8] -1.28% [at 19 µM] | activation [10] -0.375% [at 19 µM] | activity change, negative = cytotoxicity [11] -0.898% [at 19 µM] | cAMP activity change [12] 2.43% [at 18.9 µM] | activity change, negative = cytotoxicity [14] -2.28% [at 19 µM]

CCCN(CCc1cccs1)[C@H]1CCc2c(O)cccc2C1
active: Potency [2] 26.6 µM
inactive: Potency [1] | Potency [15] | Potency [3] | Potency [4] | Potency [5] | Potency [6] | Potency [8] | Potency [10] | Potency [11] | Potency [20] | outcome [12] | Potency [13] | Potency [14]

CCCCCCCCCCCCN(CCO)CCO
active: Potency [1] 60.9 µM | Potency [2] 48.4 µM | Potency [16] 21.6 µM | Potency [8] 60.9 µM | Potency [9] 60.9 µM | Potency [11] 60.9 µM
inactive: Potency [15] | Potency [3] | Potency [6] | Potency [10] | Potency [20] | outcome [12] | Potency [13] | Potency [14]
